# Test results: PubChem BioAssay (EPA / NIEHS)
# Records with an inconclusive call do not appear. Calls of active or inactive are those of the source. Rule for the calls: active = hit-call score of the fitted dose curve at least 0.9, where 1 is the maximum; inconclusive = response in the unintended direction; inactive = score below 0.9.
# Columns and labels:
# [1] = biological target: bovine Gamma-Aminobutyric Acid Type A Receptor BDZ, alpha 5 site (GABARa5), GABRA5 (gene 523515) (UniProt Q08E50); assay: NVS_LGIC_bGABARa5: NovaScreen (NVS) Ligand-Gated Ion Channel Assay for bovine Gamma-Aminobutyric Acid Type A Receptor BDZ, alpha 5 site (GABARa5) (AID 2283323)
# Chain of bovine Gamma-Aminobutyric Acid Type A Receptor BDZ, alpha 5 site (GABARa5), GABRA5 (gene 523515) (Q08E50 whole entry, looked up): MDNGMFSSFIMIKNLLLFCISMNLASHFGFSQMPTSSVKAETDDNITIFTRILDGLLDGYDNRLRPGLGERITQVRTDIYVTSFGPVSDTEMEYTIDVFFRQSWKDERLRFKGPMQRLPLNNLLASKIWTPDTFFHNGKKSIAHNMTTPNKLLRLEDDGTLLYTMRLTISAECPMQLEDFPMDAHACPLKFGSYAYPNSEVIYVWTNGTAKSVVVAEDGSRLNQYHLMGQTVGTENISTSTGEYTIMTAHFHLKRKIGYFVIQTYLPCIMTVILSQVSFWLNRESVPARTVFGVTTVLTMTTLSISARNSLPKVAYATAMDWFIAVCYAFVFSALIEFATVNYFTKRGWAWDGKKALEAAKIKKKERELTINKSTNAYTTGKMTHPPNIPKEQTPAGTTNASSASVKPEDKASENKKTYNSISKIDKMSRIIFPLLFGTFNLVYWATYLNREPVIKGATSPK
# Method in brief: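 Radioligand competitive displacement binding on bovine hippocampal membranes, read 1 hr after dosing by filter-based scintillation counting. Primary screen at 25 uM in duplicate; actives (e.g. ≥30% inhibition) then run in concentration-response up to 50 uM.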
# [2] = biological target: rat Oxytocin Receptor (OXT), Oxtr (gene 25342) (UniProt P70536); assay: NVS_GPCR_rOXT: NovaScreen (NVS) G Protein-Coupled Receptor Assay for rat Oxytocin Receptor (OXT) (AID 2283330)
# Chain of rat Oxytocin Receptor (OXT), Oxtr (gene 25342) (P70536 whole entry, looked up): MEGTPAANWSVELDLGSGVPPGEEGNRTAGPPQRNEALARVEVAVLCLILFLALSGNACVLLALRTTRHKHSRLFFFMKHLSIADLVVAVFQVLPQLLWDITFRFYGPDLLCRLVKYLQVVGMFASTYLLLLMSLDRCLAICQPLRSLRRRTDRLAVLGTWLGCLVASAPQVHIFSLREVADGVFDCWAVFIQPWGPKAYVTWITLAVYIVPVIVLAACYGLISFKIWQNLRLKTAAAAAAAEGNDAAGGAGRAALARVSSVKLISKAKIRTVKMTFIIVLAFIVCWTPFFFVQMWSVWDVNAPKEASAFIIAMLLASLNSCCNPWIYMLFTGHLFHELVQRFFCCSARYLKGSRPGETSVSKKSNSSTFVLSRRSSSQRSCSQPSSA
# Method in brief: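 Radioligand displacement on rat uterine membranes, 1 h incubation, filter-based scintillation counting. Chemicals were screened in duplicate at 25 uM, and those passing threshold were retested in concentration-response up to 50 uM. Loss of binding was fitted versus DMSO.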
# [3] = biological target: human Serotonin, 5-Hydroxytryptamine Receptor 3 (5HT3), HTR3A (gene 3359) (UniProt P46098); assay: NVS_LGIC_h5HT3: NovaScreen (NVS) Ligand-Gated Ion Channel Assay for human Serotonin, 5-Hydroxytryptamine Receptor 3 (5HT3) (AID 2283325)
# Chain of human Serotonin, 5-Hydroxytryptamine Receptor 3 (5HT3), HTR3A (gene 3359) (P46098 whole entry, looked up): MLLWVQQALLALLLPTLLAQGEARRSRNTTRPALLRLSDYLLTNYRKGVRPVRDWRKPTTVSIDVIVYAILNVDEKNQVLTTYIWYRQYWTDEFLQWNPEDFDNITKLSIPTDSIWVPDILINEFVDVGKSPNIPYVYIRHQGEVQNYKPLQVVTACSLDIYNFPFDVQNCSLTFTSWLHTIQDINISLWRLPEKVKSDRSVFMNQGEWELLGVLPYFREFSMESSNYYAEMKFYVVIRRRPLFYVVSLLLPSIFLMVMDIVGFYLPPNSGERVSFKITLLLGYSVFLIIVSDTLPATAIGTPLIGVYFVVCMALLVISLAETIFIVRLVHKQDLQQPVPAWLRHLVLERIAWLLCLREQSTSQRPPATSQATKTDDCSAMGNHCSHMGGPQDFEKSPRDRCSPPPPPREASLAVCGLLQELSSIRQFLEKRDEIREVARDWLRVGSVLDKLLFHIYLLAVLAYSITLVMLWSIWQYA
# Method in brief: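 Radioligand displacement binding to human 5-HT3 from HEK293 membranes, read by filter-based scintillation counting after 1 h. Screen at 25 uM in duplicate; chemicals passing threshold were retested in concentration-response up to 50 uM.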
# [4] = biological target: rat Glutamate, NMDA Agonist Site (GluNMDA), Grin1 (gene 24408) (UniProt P35439); assay: NVS_LGIC_rGluNMDA_Agonist: NovaScreen (NVS) Ligand-Gated Ion Channel Assay for rat Glutamate, NMDA Agonist Site (GluNMDA) (AID 2283327)
# Method in brief: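 Rat forebrain membranes, radioligand binding in the agonist-site protocol; 1 h after dosing; filter-based scintillation counting. Single-concentration duplicate screen at 25 uM, then concentration-response up to 50 uM for actives; gain-of-signal vs DMSO.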
# [5] = biological target: human Constitutive Androstane Receptor (CAR), NR1I3 (gene 9970) (UniProt Q14994); assay: NVS_NR_hCAR_Agonist: NovaScreen (NVS) Nuclear Receptor Binding Assay for human Constitutive Androstane Receptor Agonism (CAR) (AID 2283328)
# Chain of human Constitutive Androstane Receptor (CAR), NR1I3 (gene 9970) (Q14994 whole entry, looked up): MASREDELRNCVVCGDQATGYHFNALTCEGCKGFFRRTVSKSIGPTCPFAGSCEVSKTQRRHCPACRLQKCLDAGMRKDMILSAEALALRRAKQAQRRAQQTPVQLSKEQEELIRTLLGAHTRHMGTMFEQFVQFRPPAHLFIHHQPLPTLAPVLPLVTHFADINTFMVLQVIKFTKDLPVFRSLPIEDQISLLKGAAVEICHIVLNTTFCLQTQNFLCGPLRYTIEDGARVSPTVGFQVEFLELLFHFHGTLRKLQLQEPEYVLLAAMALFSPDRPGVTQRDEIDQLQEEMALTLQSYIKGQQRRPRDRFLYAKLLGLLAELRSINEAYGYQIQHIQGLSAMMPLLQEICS
# Method in brief: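 Cell-free TR-FRET binding readout with extracted human CAR protein, read 1 h after dosing. Gain of signal fitted against DMSO baseline. Single-concentration duplicates at 25 uM, then concentration-response up to 50 uM for actives.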
# [6] = biological target: human Androgen Receptor (AR), AR (gene 367) (UniProt P10275); assay: NVS_NR_hAR: NovaScreen (NVS) Nuclear Receptor Binding Assay for human Androgen Receptor (AR) (AID 2283332)
# Chain of human Androgen Receptor (AR), AR (gene 367) (P10275 whole entry, looked up): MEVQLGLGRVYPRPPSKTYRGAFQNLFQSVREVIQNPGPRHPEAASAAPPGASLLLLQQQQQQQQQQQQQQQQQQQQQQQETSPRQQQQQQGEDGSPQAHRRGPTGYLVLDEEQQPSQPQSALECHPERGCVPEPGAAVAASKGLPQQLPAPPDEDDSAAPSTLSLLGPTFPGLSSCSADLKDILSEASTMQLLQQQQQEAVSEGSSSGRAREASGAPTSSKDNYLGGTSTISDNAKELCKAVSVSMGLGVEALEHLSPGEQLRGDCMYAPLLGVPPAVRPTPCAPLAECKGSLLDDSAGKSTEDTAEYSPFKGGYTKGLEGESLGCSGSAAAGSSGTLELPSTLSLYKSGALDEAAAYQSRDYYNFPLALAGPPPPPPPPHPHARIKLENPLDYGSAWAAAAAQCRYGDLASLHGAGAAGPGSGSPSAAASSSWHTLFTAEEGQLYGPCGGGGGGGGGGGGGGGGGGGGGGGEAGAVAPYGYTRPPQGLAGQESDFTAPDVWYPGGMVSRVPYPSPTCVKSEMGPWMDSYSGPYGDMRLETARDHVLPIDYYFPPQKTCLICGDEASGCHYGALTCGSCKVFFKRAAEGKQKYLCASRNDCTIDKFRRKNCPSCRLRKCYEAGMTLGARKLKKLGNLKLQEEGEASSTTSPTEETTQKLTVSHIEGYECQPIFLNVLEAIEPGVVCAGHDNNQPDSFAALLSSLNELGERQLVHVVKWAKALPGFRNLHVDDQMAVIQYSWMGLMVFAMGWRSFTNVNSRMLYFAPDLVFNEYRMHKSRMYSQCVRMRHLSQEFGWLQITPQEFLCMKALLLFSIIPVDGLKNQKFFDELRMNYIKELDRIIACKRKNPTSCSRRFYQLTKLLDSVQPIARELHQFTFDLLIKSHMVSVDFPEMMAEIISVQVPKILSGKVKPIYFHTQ
# Method in brief: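 Actives from a duplicate 25 uM single-point screen went on to concentration series. Read-out after 20 h was scintillation counting of displaced radioligand in LnCAP extract, with DMSO as baseline.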
# [7] = biological target: Voltage-gated inwardly rectifying potassium channel KCNH2 (Homo sapiens) (UniProt Q12809); assay: NVS_IC_hKhERGCh: NovaScreen (NVS) Ion Channel Assay for human Potassium Channel ERG (KhERGCh) (AID 2283333)
# Chain of Voltage-gated inwardly rectifying potassium channel KCNH2 (Homo sapiens) (Q12809 whole entry, looked up): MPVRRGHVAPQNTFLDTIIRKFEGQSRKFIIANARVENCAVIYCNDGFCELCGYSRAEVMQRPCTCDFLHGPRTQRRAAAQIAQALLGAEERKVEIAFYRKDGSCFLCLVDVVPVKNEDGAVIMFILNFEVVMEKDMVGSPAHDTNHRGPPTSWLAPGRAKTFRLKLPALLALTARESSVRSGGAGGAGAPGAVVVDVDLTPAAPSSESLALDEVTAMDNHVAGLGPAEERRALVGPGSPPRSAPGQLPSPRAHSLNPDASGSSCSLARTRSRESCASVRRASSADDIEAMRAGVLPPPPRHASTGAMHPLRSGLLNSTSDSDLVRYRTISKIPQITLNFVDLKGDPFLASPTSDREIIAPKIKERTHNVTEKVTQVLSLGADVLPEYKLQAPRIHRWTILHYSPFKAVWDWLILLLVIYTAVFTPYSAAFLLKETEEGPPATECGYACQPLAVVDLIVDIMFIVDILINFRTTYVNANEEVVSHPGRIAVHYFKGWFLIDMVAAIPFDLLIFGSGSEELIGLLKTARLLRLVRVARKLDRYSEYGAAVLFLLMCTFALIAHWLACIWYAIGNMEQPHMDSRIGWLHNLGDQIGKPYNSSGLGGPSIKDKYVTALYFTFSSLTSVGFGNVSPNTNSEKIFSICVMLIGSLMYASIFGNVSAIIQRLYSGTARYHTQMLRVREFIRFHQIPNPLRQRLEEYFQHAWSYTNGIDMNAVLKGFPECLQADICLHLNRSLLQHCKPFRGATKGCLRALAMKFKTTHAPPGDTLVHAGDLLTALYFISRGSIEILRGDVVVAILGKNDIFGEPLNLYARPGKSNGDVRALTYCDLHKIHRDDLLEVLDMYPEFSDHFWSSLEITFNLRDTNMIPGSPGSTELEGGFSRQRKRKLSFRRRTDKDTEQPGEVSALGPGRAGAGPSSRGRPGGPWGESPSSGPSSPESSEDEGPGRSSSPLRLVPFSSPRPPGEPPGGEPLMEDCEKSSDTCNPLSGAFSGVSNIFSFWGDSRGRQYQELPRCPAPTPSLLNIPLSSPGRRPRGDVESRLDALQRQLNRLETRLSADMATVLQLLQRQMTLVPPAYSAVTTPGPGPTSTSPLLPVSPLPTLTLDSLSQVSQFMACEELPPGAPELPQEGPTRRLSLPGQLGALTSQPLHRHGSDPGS
# Experimental: NVS_IC_hKhERGCh is a biochemical, single-readout assay that uses extracted gene-proteins from CHO in a cell-free assay. Measurements were taken 0.75 hour after chemical dosing in a 48-well plate.NVS_IC_hKhERGCh is one of one assay component(s) measured or calculated from the NVS_IC_hKhERGCh assay. It is designed to make measurements of radioligand binding, a form of binding reporter, as detected with scintillation counting signals by Filter-based radiodetection technology.Data from the assay component NVS_IC_hKhERGCh was analyzed into 1 assay endpoint. This assay endpoint, NVS_IC_hKhERGCh, was analyzed in the positive analysis fitting direction relative to DMSO as the negative control and baseline of activity. […] Furthermore, this assay endpoint can be referred to as a primary readout, because the performed assay has only produced 1 assay endpoint. […]
# Binding assays used specific radioligands (tritiated, iodinated) with non-radioactive competitive displacement ligands in agonist or antagonist protocols (as indicated) and various reference compounds and inhibitors to titrate specific binding to receptors and transporters. Most enzyme assays (CYPs, kinases, phosphatases, proteases, HDACs) used recombinant protein and specific substrates (fluorescence mostly, some colorimetric and radioactive) and inhibitors, followed by a biochemical separation of substrate and product. […]
compound,measurement,setting,value
Nc1cc2c3c(c1)C(c1ccccc1)=N[C@@H](NC(=O)c1cccnc1)C(=O)N3CC2,outcome,[1],inactive
CSC(C)(C)C=NO,outcome,[1],inactive
same,outcome,[2],inactive
Nc1ccc(Cl)cc1,outcome,[3],inactive
CC(Cc1ccc(OCC(=O)O)cc1)NCC(O)c1csc(C(F)(F)F)n1 (stereo unspecified),outcome,[4],inactive
c1ccc2c(c1)Nc1ccccc1S2,outcome,[5],inactive
O=P1(N(CCCl)CCCl)NCCCO1 (stereo unspecified),outcome,[2],inactive
O=P(OCC(Br)CBr)(OCC(Br)CBr)OCC(Br)CBr (stereo unspecified),AC50,[6],6.63 µM (active)
CCCCCCCc1ccc(O)cc1,outcome,[6],inactive
same,AC50,[7],0.766 µM (active)
ClC(Cl)(Cl)c1ccccc1,outcome,[7],inactive
